From PubChem BioAssay
Values without a mark were called inactive. No rule for the calls is given here.

test system: Aerobactin synthetase IucA (Klebsiella pneumoniae hvKP1); experiment: Biochemical IucA enzyme inhibition primary screen of the Spectrum library (AID 1346200); details: malachite green pyrophosphate, A620, at 8 µM, stronger effect = lower value;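 also: 100% = wells without compound and 0% = wells lacking enzyme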

Compound	activity remaining [%]
COc1cc2c3cc1Oc1cc(ccc1O)C[C@@H]1c4c(cc(OC)c(O)c4Oc4ccc(cc4)C[C@@H]3N(C)CC2)CC[N+]1(C)C	99.6
C=C1CCC2[C@](C)(CO)[C@H](O)CC[C@@]2(C)[C@@H]1C/C=C1/C(=O)OC[C@H]1O (some centres undefined)	108
COC1=CC(=O)C[C@@H](C)[C@]12Oc1c(Cl)c(OC)cc(OC)c1C2=O	115
CC1(C)OC(=O)NC1=O	115
COc1ccc2c(c1)OC/C(=C\c1ccc(OC)c(O)c1)C2=O	120
C[n+]1c2cc(N)ccc2cc2ccc(N)cc21	111
O=C(O[C@@H]1Cc2c(O)cc(O)cc2O[C@@H]1c1cc(O)c(O)c(O)c1-c1c([C@H]2Oc3cc(O)cc(O)c3C[C@H]2O)cc(O)c(O)c1O)c1cc(O)c(O)c(O)c1	119
CN(C)CCc1c[nH]c2ccc(CS(=O)(=O)N3CCCC3)cc12	128
C[C@@H]1CC2C3CCC4=CC(=O)C=C[C@]4(C)[C@@]3(F)[C@@H](O)C[C@]2(C)[C@@]1(O)C(=O)COP(=O)(O)O (some centres undefined)	114
O=c1c(O)c(-c2ccccc2)oc2cc(O)ccc12	100
C#CCCCCCCCCCCCc1ccco1	113
CC[C@@H]1OC(=O)C[C@@H](O)[C@H](C)[C@@H](O[C@@H]2O[C@H](C)[C@@H](O)[C@H](N(C)C)[C@H]2O)[C@@H](CCN2C[C@H](C)C[C@H](C)C2)C[C@@H](C)C(=O)/C=C/C(C)=C\[C@@H]1CO[C@@H]1O[C@H](C)[C@@H](O)[C@@H](OC)[C@H]1OC	112
CC1C/C=C/C=C/C=C/C=C/C(O[C@@H]2O[C@H](C)[C@@H](O)[C@H](N)[C@@H]2O)CC2OC(O)(CC(O)CC3OC3/C=C/C(=O)O1)CC(O)C2C(=O)O (some centres undefined)	118
COc1ccccc1OCC(O)COC(N)=O (centres undefined)	108
C/C=C(\C)C(=O)O[C@@H]1c2c(ccc3ccc(=O)oc23)OC(C)(C)[C@@H]1OC(C)=O	87
CC(=O)N[C@@H]1[C@@H](O)[C@H](O)[C@@H](CO)O[C@H]1O	106
OC/C=C/c1ccc(O)c(O)c1	81.7

Compound	activity remaining [%]
COC(=O)C[C@@H]1C2(C)C(=O)[C@@H](CC3C2CC[C@]2(C)C3CC(=O)O[C@H]2c2ccoc2)[C@H](OC(C)=O)C1(C)C (some centres undefined)	109
C=C[C@H]1CN2CC[C@H]1C[C@@H]2[C@H](O)c1ccnc2ccc(OC)cc12	112
COc1cc([C@@H]2c3cc4c(cc3C(O[C@@H]3O[C@@H]5CO[C@@H](c6cccs6)OC5[C@H](O)[C@H]3O)C3COC(=O)[C@@H]32)OCO4)cc(OC)c1O (some centres undefined)	92.9
C=CCS(=O)C[C@H](N)C(=O)O (some centres undefined)	125
CC12CCCC(O)(C1)C1CC(C)(C)C1CC2 (centres undefined)	91.8
CCn1cc(C(=O)O)c(=O)c2cnc(N3CCCC3)nc21	105
OC(Cn1cncn1)(Cn1cncn1)c1ccc(F)cc1F	105
OCc1ccccc1O	115
CC(=O)O[C@@H]1CC2C(C)(C)[C@H](O)CC[C@]2(C)C2CC[C@@]3(C)[C@H](c4ccoc4)OC(=O)C4OC43[C@@]21C (some centres undefined)	122
CN[C@@H]1[C@H](OC2[C@H](O[C@H]3[C@H](O)[C@@H](O)[C@H](N=C(N)N)[C@@H](O)[C@@H]3N=C(N)N)O[C@@H](C)[C@]2(O)C=O)O[C@@H](CO)[C@H](O)[C@H]1O (some centres undefined)	108
O=C(O)c1cc(=O)c(O)c2c(O)c(O)c(O)cc2c1	104
CCCc1nc2c(C)cc(-c3nc4ccccc4n3C)cc2n1Cc1ccc(-c2ccccc2C(=O)O)cc1	123
C[C@]12CCC(=O)C=C1CCC1C2[C@@H](O)C[C@@]2(C)C1CC[C@]2(O)C(=O)COC(=O)CCC(=O)O (some centres undefined)	123
CCCCCCCCNC(C)C(O)c1ccc(SC(C)C)cc1 (centres undefined)	114
COc1ccc2c(=O)ccoc2c1	120
CC1(C)CC23C(=O)CCC(O)C2(C)CCC13 (centres undefined)	113
C[C@H]1CC2C([C@@H](O)C[C@@]3(C)C2CC[C@]3(O)C(=O)COC(=O)CCC(=O)O)[C@@]2(C)C=CC(=O)C=C12 (some centres undefined)	91.3
